Pf growth 96h: P. falciparum growth inhibition at 96 hours. P. falciparum luciferase reporter growth, 96 h. Potency, µM (series often up to 28.7 µM), without a hit: at the highest dose activity change, negative = inhibition, hits mostly inhibitors. 320,000 tested, 6.9% active; note: potency is the fitted concentration of half-maximal effect
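Delayed-death screen, second-generation endpoint: infected erythrocytes, 2% hematocrit, 0.05% parasitemia final; 96 hours at 37 C, 5% CO2; luciferase detection reagent; luminescence decrease equals reduced growth.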
Pf growth 48h: P. falciparum growth inhibition at 48 hours (one generation). P. falciparum luciferase growth in erythrocytes, 48 h. Potency, µM (top dose mostly 28.7 µM), without a hit: at the top dose activity change, negative = inhibition, most hits filed as inhibitors. 310,000 tested, 5.9% active. AID 504832; note: potency is the fitted concentration of half-maximal effect
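Growth was read as firefly luciferase luminescence after a 48 h, 37 C, 5% CO2 exposure of compounds to reporter-bearing P. falciparum cultures (0.1% parasitemia, 2% hematocrit final) in Albumax-supplemented RPMI 1640.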
Sm TGR inh: inhibitors of Schistosoma mansoni thioredoxin glutathione reductase. purified TGR, DTNB reduction, TNB absorbance 405 nm. 360,000 tested, 3% active. Potency, µM (titrated, usually from 114 µM), without a hit: top-dose activity change, negative = inhibition, hits mostly inhibitors; note: potency is the fitted concentration of half-maximal effect; nearly all actives have a fitted effect of over 60% in size
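TGR 20 nM + NADPH 100 uM (dispensed conc.), cpd preinc 15 min RT; start with NADPH (500 uM addition) then DTNB (15 mM addition). Kinetic TNB absorbance, 405 nm filter. Four-parameter Hill fit across titration.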
HCMV antiviral: inhibitors of human cytomegalovirus. 410,000 tested, 4.5% active. HFF cells, HCMV-luciferase reporter, 72 h; stronger effect = lower value. activity change, negative = inhibition, % at 57.5 µM. AID 1259415; in the data active = activity change below about -60%; inconclusive = no clear call, values can overlap the other calls; inactive = above about -39%
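Screen run at 2 compound doses on HFFs infected with reporter HCMV, MOI 1 PFU/cell. Luciferase activity from cell lysates at 72 h post infection gave inhibition relative to buffer-only and Salinomycin wells.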
FBPA Giardia inh: Giardia lamblia aldolase inhibition | 290,000 tested, 0.71% active | A8B2U2 | Potency, µM (doses to about 59.6 µM), without a hit: at the highest dose activity, negative = inhibition, hits mostly inhibitors | purified Giardia FBPA; note: potency is the fitted concentration of half-maximal effect; nearly all actives have a fitted effect of over 55% in size
Target sequence (A8B2U2 whole entry, looked up): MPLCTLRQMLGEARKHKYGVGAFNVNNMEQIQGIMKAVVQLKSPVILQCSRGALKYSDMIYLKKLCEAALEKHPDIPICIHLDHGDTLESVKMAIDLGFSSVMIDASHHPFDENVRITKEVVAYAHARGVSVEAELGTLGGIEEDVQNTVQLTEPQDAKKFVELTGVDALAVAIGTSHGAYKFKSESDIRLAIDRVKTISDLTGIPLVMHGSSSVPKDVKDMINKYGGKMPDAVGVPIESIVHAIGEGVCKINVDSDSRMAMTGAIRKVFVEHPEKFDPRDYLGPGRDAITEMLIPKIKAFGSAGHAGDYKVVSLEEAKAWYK
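Giardia FBPA (40 nM reagent) was preincubated 10 min at RT with compound (up to 57.5 uM final), then substrate plus GAPDH/TPI/NAD/arsenate coupling system with diaphorase/resazurin was added; resorufin fluorescence (525/598 nm) was read after 20 min.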
An asterisk follows results filed as active; i = inactive; ? = inconclusive; . = no result given; ! = not confirmed by another sample. Compounds with a hit are over-represented: about 14% of the library has one in this group of screens. Unless noted, calls come from the whole dose curve; as a rule, active = well fitted curve in the direction sought with a large enough effect; inconclusive = small, poorly fitted or top-dose-only effect, or another doubt; inactive = no such curve, though single readings can be large; an effect the other way counts as inactive or inconclusive. % is set by controls: 0 for no effect and ±100 for the full control effect.

SMILES	Pf growth 96h	Pf growth 48h	Sm TGR inh	HCMV antiviral	FBPA Giardia inh
COc1ccc(CC(=O)N2CCC(c3ccccc3)C2)cc1 (centres undefined)	41%	40%	.	-28	0%
COc1ccc(C(=O)NC(=S)Nc2cccnc2)cc1[N+](=O)[O-]	5%	-1%	16µM*	9	-15%
C=CCOC(=O)/C=C/C(=O)NC(N)=O	0%	?	1.3µM*	20	0%
COc1ccc(C2NC(C(=O)O)Cc3c2[nH]c2ccccc32)cc1CN1CCN(c2ccc(F)cc2)CC1 (centres undefined)	?	10µM*	-22%	-32	?
CCOc1ccc(-c2nnc(-c3ccccc3)o2)cc1	2.1µM*	50%	-8%	8	0%
COc1ccc(CCNC(=O)C2CCN(S(=O)(=O)c3cccc4nonc34)CC2)cc1OC	8.3µM*	-12%	0%	-15	-3%
CSc1nc2c(c(=O)[nH]1)C(c1cccc(F)c1F)CC(=O)N2 (centres undefined)	.	.	5%	5	.
Cc1ccc(C(=O)Nc2sc3c(c2C(=O)O)CCCC3)o1	22%	24%	-5%	-62*	.
COC(=O)c1ccc(NC(=O)C[n+]2ccccc2)cc1	13µM*	-5%	-25%	19	-25%
Cc1ccc(C)c(N2CCN(C(=O)CCc3c(C)nn(-c4ccc(N5CCCC5)nn4)c3C)CC2)c1	.	.	-3%	-63*	.
COc1cc(/C=C(\C#N)C(=O)NC2CCCCC2)ccc1OCc1ccc(C(=O)O)cc1	-9%	6.6µM*	.	-36	-3%
Cc1ccc(NCc2cccc(B(O)O)c2)cc1	.	.	.	75	.
Cc1cc(C)nc(-n2nc(C)cc2NC(=O)CN2CCC(C)CC2)n1	2.3µM*	?	-22%	?	1%
C=C1C(=O)[C@]23C[C@H]1CCC2[C@@]1(C)C(C[C@@H]3O)[C@](C)(C(=O)OC)CC[C@@H]1OC(C)=O (some centres undefined)	.	.	.	-101*	.
COc1ccc(NC(=O)C(=O)NCC2CCCN2S(=O)(=O)c2ccc(C)cc2)cc1 (centres undefined)	?	?	1%	-85*	.
CCN(CC)CCNC(=S)Nc1ccc2nc(N3CCN(C)CC3)cc(C)c2c1	-4%	10µM*	-23%	-16	0%
O=C(Cn1cc([N+](=O)[O-])nc1[N+](=O)[O-])N1CCN(c2ccccc2)CC1	20%	0.74µM*	?	2	?
Cc1cc(Nc2cccc(F)c2)n2nc(C)nc2n1	9.3µM*	?	3%	-13	2%
O=C1OCC/C1=C\c1ccccc1	0%	20%	-8%	51	-3%
COc1ccc(CN2CCC(C(=O)Nc3ccc(Oc4ccccc4)nc3)CC2)cc1F	?	?	-19%	-70*	5%
CN(C)/C=C1\SC(=S)N(c2ccc(Br)cc2)C1=O	75%	2.3µM*	-3%	10	-1%
Cc1nc(N2CCCCC2)sc1C(=O)c1cccc([N+](=O)[O-])c1	-65%	?	1%	-73*	-8%
CC[n+]1ccc2cc(OC)c(OC)cc2c1Cc1ccc(OC)c(OC)c1	?	1.2µM*	?	.	?
COc1ccc(N(C(=O)c2ccccc2C)S(=O)(=O)c2cccs2)cc1	8.3µM*	?	2%	-77*	-6%
Cc1ccc(CNC(=O)c2ccc(Cn3nc(C)c(Cl)c3C)o2)cc1	-6%	10%	25µM*	-14	2%
SMILES	Pf growth 96h	Pf growth 48h	Sm TGR inh	HCMV antiviral	FBPA Giardia inh
Cc1cccc(C(O)c2ncc(-c3cccc(C(F)(F)F)c3)[nH]2)c1C (centres undefined)	.	.	.	-39	.
CC1Cc2cc(S(=O)(=O)CCC(=O)Nc3ccc(F)cc3Cl)ccc2N1C(=O)C1CC1 (centres undefined)	.	.	1%	26	.
O=C(CCCc1c[nH]c2ccccc12)Nc1ncccc1O	?	0%	0%	-88*	.
Cc1[nH]c2ccccc2c1SCC(=O)N1CCCc2ccccc21	?	-30%	4%	-8	-2%
O=c1c(-c2ccccc2)nc2cncnc2n1Cc1ccccc1Cl	.	.	.	.	-5%
Cc1cc(C)c(Cn2c3ccccc3c3cnn(CC(=O)NCc4ccccn4)c(=O)c32)c(C)c1	-4%	?	1%	-62*!	4%
O=C(Nc1c[nH]c(=O)[nH]c1=O)c1cc([N+](=O)[O-])cc([N+](=O)[O-])c1	?	-20%	-23%	7	-2%
CCN(CC)C(=O)c1ccc2nc3ccccc3nc2c1	64%	60%	8%	-95*	-5%
CCN1CCc2nc(N)oc2CC1	35%	14%	5.6µM*	-70*	-2%
CCOc1ccccc1NC(=O)c1ccc(F)c(S(=O)(=O)NCc2ccc3c(c2)OCO3)c1	.	.	1%	?	.
CCC(=O)N1CCc2cc(S(=O)(=O)CCC(=O)Nc3cc(Cl)ccc3OC)ccc21	.	.	-36%	7	.
O=C1C2C(c3cccc(/C=C/c4ccccc4)c3)CC=CC2C(c2ccc(C(F)(F)F)cc2)N1Cc1ccccc1 (centres undefined)	9.3µM*	12µM*	-25%	?	1%
COc1ccc(-n2nnnc2CNC(=O)c2c(-c3ccccc3Cl)noc2C)cc1	.	.	.	-6	.
Cc1ccc(OCCSc2nc3ccccc3n2CC(=O)O)cc1C	12µM*	8%	-1%	-9	4%
COc1cc2c(cc1OC)[C@@H]1N(C)c3ccccc3[C@@]13CCN[C@H]3C2	.	.	.	-2	.
CCOc1ccc(NC(=O)COc2ccc(S(=O)(=O)NC3CCCCC3)cc2)cc1	.	.	-1%	10	.
CCCN(CCC)C(=O)c1ccc2nc(-c3ccc(OC)c(OC)c3)c(-c3ccc(OC)c(OC)c3)nc2c1	17%	7.4µM*	3%	102	-1%
COCCNc1nc(NCc2cc(-c3ccc(OC)cc3)no2)c2sccc2n1	.	.	.	-15	.
COc1ccc(Cl)cc1NC(=O)Nc1cnccn1	?	?	2%	-85*	5%
CC(C)(C)c1ccc(Oc2ccc(NC(=O)c3ccccc3C(=O)O)cn2)cc1	5%	?	?	-63*	15%
CCS(=O)(=O)C1=NSC2=NC(=O)/C(=C\c3ccc(OC(=O)c4ccco4)cc3)C(=N)N21	11%	8%	4%	?	-9%
Cc1ccc(C)c(N2CCN(S(=O)(=O)c3ccc4c(c3)NC(=O)CO4)CC2)c1	13µM*	-10%	7%	0	.
CCN(CC)CCN1C(=O)c2cccc3cc(N)cc(c23)C1=O	?	?	-11%	-99*	-1%
COc1cc(-c2nnc(SCC(=O)N3CCCC3)o2)cc(OC)c1OC	57%	?	-10%	85	-1%
Oc1ccc(O)c2c1C1(Cl)C(Cl)=C(Cl)C2(Cl)C1(Cl)Cl	.	.	.	-64*	.
CCN(C)Cc1c(C(=O)N2CCc3ccccc3C2)nc2ccc(Cl)cn12	i	0%	35µM*	2	1%
COC(=O)c1ccc(NC(=O)C(=O)N2CCN(C(=S)Nc3cccc(C)c3C)CC2)cc1	0.47µM*	3%	3%	17	-6%
Cc1ccc(C(=O)Nc2cc(S(=O)(=O)N3CCOCC3)ccc2N2CCCC2)cc1	-22%	?	-29%	-2	.
COC(=O)[C@@H](O)CC[C@@H](C)Cc1c(OC)c(OC)c(C)c(OC)c1OC	.	.	.	.	6%

Source: PubChem
